Laboratory results taken from the supplement of paper PMC3334620.
The full ranking holds about 33,000 sequences; the median of “E-score (-0.5 to 0.5)” is about -0.011, and the highest 2% start at about 0.28. Many of the other results were omitted from the sample, so the highest values are more common in it than they were.

What follows are sequences tested against T1, Gcr1 (UniProt P07261) (assay: PBM E-score (8-mer binding enrichment) (E-score (-0.5 to 0.5)); higher = stronger / more preferred TF binding). Conditions: protein concentration: 100 nM; construct: GST-full length.
T1 sequence: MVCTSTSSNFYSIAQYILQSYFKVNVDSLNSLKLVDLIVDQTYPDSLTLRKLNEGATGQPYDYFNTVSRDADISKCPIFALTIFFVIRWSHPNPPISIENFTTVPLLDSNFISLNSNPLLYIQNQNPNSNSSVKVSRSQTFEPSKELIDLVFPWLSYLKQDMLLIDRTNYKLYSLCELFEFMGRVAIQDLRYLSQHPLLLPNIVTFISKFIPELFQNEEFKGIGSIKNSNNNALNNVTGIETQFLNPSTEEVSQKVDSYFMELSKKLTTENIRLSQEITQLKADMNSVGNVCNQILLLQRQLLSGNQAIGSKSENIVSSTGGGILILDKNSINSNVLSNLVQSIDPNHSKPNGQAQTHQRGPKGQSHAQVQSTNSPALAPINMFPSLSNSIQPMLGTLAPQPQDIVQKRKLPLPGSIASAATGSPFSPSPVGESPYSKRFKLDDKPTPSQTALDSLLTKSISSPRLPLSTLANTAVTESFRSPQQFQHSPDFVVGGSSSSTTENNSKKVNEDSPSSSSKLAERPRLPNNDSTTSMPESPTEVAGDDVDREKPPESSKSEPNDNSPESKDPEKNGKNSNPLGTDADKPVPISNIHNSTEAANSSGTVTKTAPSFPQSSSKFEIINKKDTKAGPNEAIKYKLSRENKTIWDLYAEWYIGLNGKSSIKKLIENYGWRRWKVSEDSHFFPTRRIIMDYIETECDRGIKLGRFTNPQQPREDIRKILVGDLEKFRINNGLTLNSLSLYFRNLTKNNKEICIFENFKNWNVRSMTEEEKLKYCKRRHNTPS
Experimental: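 Universal 'all 10-mer' protein binding microarrays (Agilent AMADID 015681) probed with GST-tagged S. cerevisiae TFs (full-length or DBD) made by in vitro transcription/translation (PURExpress), about 100-200 nM. Bound TF was detected with fluorescent anti-GST. Each ungapped 8-mer (which stands for itself and its reverse complement) is scored by the PBM enrichment score (E-score), a modified Wilcoxon-Mann-Whitney statistic from -0.5 to +0.5, computed with the Universal PBM Analysis Suite. Scale: above 0.35 generally sequence-specific binding.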

| Sequence | PBM E-score |
| --- | --- |
| AAGGTGCC | 0.144 |
| TAATGGCA | 0.295 |
| CCCCTCAC | -0.0282 |
| CACTTCCC | 0.0585 |
| AACGCTCC | -0.276 |
| ATTGTGAG | -0.17 |
| GCGTCCAC | 0.339 |
| ACTGGAAG | 0.463 |
| ATGGAATG | -0.00503 |
| AACGCCGC | 0.123 |
| GGCTCGCA | -0.137 |
| CCGGCGCG | -0.112 |
| ATGGACGC | 0.262 |
| AAAAGAAC | -0.0325 |
| AGTTGCCA | 0.134 |
| GATTCCAA | 0.416 |
| AGTGGAGG | 0.082 |
| AACTTCCA | 0.349 |
| GTCCTGTA | 0.168 |
| GGAGTCCA | 0.344 |
| CAGACGCA | 0.175 |
| CAGGTCAA | -0.173 |
| CTGGAACA | -0.0357 |
| CACGAAGC | 0.311 |
| AATGTGAT | -0.0732 |

| Sequence | PBM E-score |
| --- | --- |
| AAGCACCG | 0.0663 |
| GACTAACC | -0.136 |
| CCAATACC | 0.205 |
| CTAGCTTC | 0.316 |
| TATGCTAA | -0.0329 |
| AGTTTTAT | 0.112 |
| CGGGCAGC | 0.309 |
| CGGGATCC | 0.371 |
| GGTGAGGA | -0.0681 |
| CATCCAAG | -0.0862 |
| AGTTGGAA | 0.187 |
| AGTGGCAC | 0.15 |
| ACGGAAGA | 0.0748 |
| GAACGACC | -0.165 |
| CTATATTA | 0.307 |
| CCTGAGAG | -0.131 |
| ACATCCAC | 0.133 |
| AGTAGAAG | 0.327 |
| ATATTTGA | 0.0958 |
| AAGCTTCG | 0.129 |
| CCTCCTGC | -0.0964 |
| ATCTGGAC | 0.133 |
| TACCCGGA | -0.0492 |
| AGGAGCCG | 0.269 |
| GCGGCGCA | -0.064 |

| Sequence | PBM E-score |
| --- | --- |
| AGAGCCAC | 0.13 |
| ACTCCTTA | 0.0309 |
| GCTTCTGA | 0.0646 |
| GCTTCAAA | 0.192 |
| CGGATCCA | 0.235 |
| TATAAGGA | 0.124 |
| GCGTCCAA | 0.372 |
| AAGAGGAT | 0.0595 |
| ATATGAGG | 0.033 |
| TAGCCTGA | -0.232 |
| CACAGGAA | 0.118 |
| GCGCATCA | 0.0737 |
| CACCACTC | 0.134 |
| AGCTTCGA | 0.0125 |
| ACGTCCCC | -0.0668 |
| GCTTCTAA | 0.116 |
| ACTTCTAA | 0.0859 |
| GAGTGGCA | -0.0587 |
| AACGTCGC | -0.00983 |
| AAGAGGAA | 0.285 |
| CACTGATC | -0.142 |
| CAACCAAA | 0.313 |
| CAGGAATG | 0.115 |
| CCCCAGAG | -0.0817 |
| AGAATTCC | 0.164 |

| Sequence | PBM E-score |
| --- | --- |
| CCGGCAAG | -0.101 |
| ATGGAACG | -0.0103 |
| AATACAAG | 0.293 |
| CGGGTTCC | 0.411 |
| CAGGATCG | 0.154 |
| ACTAGTCG | 0.065 |
| AGTGGTAA | -0.099 |
| CGGGATTC | 0.39 |
| ACCTGTGG | -0.0729 |
| TGTAGACA | -0.0678 |
| ACCAATGG | 0.0385 |
| GTTCATCA | 0.108 |
| GCGCCTAA | 0.407 |
| CGTAGGGC | -0.108 |
| AGAATCTA | 0.219 |
| GGTGCCGA | 0.285 |
| GGCCTGCA | -0.237 |
| CTTTGAGC | -0.149 |
| CGCATCGC | -0.0699 |
| TCCAAACA | 0.135 |
| ATTCGAAT | 0.0645 |
| GTCGTTGA | -0.219 |
| CTGGCATC | 0.304 |
| TACAAGAA | 0.379 |
| AAGCTTCA | -0.0647 |

| Sequence | PBM E-score |
| --- | --- |
| AGGATCCA | 0.263 |
| AAAGCCAC | 0.0178 |
| CACCAAAG | 0.047 |
| GAAGCTTC | 0.339 |
| CCCTGGCA | -0.00029 |
| AAGCGTCC | 0.323 |
| CAAACTGA | 0.105 |
| CACGCACC | 0.0442 |
| ACGGAAGT | -0.0172 |
| CACACAAG | 0.128 |
| CATTCCCA | 0.103 |
| AGTCTCGC | -0.154 |
| CGGCAGCC | 0.382 |
| CATGCCAC | -0.109 |
| CTAGTGGC | 0.106 |
| AAATTTGC | 0.109 |
| ATTTTTCA | 0.1 |
| GCGTCCCC | 0.304 |
| AACGTCTA | 0.00101 |
| GCGGCGAC | 0.148 |
| CCTGGATC | -0.00306 |
| CGGATTGA | -0.116 |
| AGTCCTGG | 0.0342 |
| ATAGAAGG | 0.0701 |
| CGGTCTAG | -0.167 |

| Sequence | PBM E-score |
| --- | --- |
| CGGAAGTC | -0.00248 |
| GTCCACAA | 0.224 |
| TACCGGAA | 0.341 |
| GTAGCTAA | -0.0197 |
| ACGCATCG | -0.00937 |
| CTGGCTGC | 0.35 |
| ACTCTTCC | -0.211 |
| TTCCTAAA | 0.36 |
| AACCAGAG | 0.0777 |
| TACCAGGA | 0.19 |
| CCTTCCCC | -0.122 |
| ACGCAGAG | -0.141 |
| GCGGCGGA | 0.0513 |
| CACGGAGC | 0.101 |
| ATTGGGGC | 0.124 |
| ACAGTCCT | -0.141 |
| AAGGGCTA | -0.138 |
| GCTGACTA | -0.0111 |
| ATACTATA | -0.0912 |
| GCTTCTTA | 0.338 |
| AGGCAGTA | -0.0662 |
| AGTATCTA | -0.103 |
| AGACGCGC | 0.289 |
| CAGGCGCG | -0.0119 |
| AAGATGCT | 0.288 |

| Sequence | PBM E-score |
| --- | --- |
| GGATTCAC | 0.159 |
| CCTGCTCA | -0.0926 |
| CCATTGGC | 0.0633 |
| ACCAACCT | -0.0617 |
| TGATGCCA | -0.0459 |
| GGACACTA | 0.0929 |
| CGATTCCA | 0.178 |
| GTGATCCA | -0.0936 |
| GCAACCAC | 0.267 |
| GCCTCCAC | -0.0325 |
| GCAGAAGC | 0.0881 |
| TCAAGGCA | -0.127 |
| TGACGCCA | -0.0776 |
| CTCGGGCC | -0.107 |
| CAGGAATC | 0.394 |
| ATTACTGA | -0.0681 |
| GTACCTAC | -0.0043 |
| CACCTTAG | 0.141 |
| ACAGGTAA | 0.0538 |
| CTGGTGCA | 0.216 |
| CCTACTAC | -0.0926 |
| AAGAGGGG | 0.0114 |
